In PMC7862700, “An all-to-all approach to the identification of sequence-specific readers for epigenetic DNA modifications on cytosine” one finds binding signal data, which are given here for one sequence.

What all share (assay): DAPPL (digital affinity profiling via proximity ligation, sequencing); 10 mM Tris-HCl pH 7.5, 50 mM NaCl, 1 mM DTT, 4% glycerol, room temperature, 30 min; GST-TFs on glutathione beads, 16-mer random dsDNA library, 0.1% formaldehyde crosslink after washing; high values mean tight binding
Common to all, as to settings: protein: recombinant; tags: N-terminal GST; dsDNA, one strand shown

One assay has as its target T1, ELK1 (Homo sapiens, UniProt P19419 1-428).
T1 sequence: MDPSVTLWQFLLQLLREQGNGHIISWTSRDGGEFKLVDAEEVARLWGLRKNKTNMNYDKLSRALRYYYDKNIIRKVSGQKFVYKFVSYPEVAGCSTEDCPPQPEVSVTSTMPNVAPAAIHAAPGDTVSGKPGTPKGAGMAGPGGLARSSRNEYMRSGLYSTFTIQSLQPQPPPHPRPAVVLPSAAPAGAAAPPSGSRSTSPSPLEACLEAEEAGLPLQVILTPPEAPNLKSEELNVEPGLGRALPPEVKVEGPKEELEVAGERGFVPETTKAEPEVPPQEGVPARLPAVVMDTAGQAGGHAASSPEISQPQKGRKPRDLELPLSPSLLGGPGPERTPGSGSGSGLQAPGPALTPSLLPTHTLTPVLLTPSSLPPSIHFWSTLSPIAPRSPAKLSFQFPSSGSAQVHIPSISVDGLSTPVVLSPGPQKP
The essentials:
(§1)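 GST fusions of human transcription factors were expressed in yeast and captured with glutathione beads. Once given DNA barcodes and pooled alongside a tag-only sample, they were incubated for 30 min at room temperature with 200 nmole of a random double-stranded 16-mer DNA library in Tris/NaCl/DTT/glycerol buffer, then washed, crosslinked (0.1% formaldehyde), proximity-ligated, PCR-amplified and sequenced on an Illumina NextSeq500. The binding signal of each hexamer is its read frequency for a factor divided by its frequency for the tag-only sample.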

For a further assay, the target named is T2, GABPA (Homo sapiens, UniProt Q06546 1-454).
T2 sequence: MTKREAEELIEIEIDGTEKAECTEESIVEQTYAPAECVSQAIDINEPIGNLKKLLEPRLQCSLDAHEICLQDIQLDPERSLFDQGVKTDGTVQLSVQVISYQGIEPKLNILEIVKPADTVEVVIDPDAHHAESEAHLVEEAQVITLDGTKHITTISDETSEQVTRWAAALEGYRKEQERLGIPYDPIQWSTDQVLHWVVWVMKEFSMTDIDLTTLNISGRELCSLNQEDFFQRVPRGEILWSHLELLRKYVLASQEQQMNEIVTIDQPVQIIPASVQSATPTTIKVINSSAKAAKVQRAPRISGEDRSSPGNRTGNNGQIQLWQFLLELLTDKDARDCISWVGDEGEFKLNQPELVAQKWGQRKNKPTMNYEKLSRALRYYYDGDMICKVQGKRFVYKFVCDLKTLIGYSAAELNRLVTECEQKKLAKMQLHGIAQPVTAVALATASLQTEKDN
The essentials:
as §1

Another assay has as its target ELF1 (Homo sapiens, UniProt P32519 1-619). The essentials: as §1
A further assay deals with SPIB (Homo sapiens, UniProt Q01892 1-262). A digest of the protocol:
as §1

The target in another assay is T3, FEV (Homo sapiens, UniProt Q99581 1-238).
T3 sequence: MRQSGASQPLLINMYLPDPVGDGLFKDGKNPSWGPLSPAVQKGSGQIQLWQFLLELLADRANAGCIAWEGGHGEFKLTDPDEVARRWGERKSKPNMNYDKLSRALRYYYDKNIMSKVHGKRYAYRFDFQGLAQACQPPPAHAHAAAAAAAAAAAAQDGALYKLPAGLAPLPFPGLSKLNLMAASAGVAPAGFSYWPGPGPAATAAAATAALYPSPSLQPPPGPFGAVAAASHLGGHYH
The essentials: as §1

The target of the next assay is ETV5 (Homo sapiens, UniProt P41161 1-510). The essentials:
as §1

The next assay has as its target ELF4 (Homo sapiens, UniProt Q99607 1-663). A digest of the protocol:
as §1

A further assay deals with T4, ELK4 (Homo sapiens, UniProt P28324-2 1-405).
T4 sequence: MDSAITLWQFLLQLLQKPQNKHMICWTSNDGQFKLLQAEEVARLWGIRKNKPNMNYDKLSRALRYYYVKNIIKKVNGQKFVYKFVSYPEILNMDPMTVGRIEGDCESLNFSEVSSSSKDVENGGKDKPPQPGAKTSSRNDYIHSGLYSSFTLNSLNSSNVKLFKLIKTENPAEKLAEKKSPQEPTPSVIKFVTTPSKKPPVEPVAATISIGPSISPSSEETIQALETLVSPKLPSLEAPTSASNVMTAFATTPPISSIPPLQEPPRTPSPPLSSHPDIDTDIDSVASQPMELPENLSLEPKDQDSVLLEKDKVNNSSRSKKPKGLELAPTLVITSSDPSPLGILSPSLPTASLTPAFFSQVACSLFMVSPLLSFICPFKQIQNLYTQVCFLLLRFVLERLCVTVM
The essentials:
as §1

Another assay deals with T5, ETV2 (Homo sapiens, UniProt O00321 1-342).
T5 sequence: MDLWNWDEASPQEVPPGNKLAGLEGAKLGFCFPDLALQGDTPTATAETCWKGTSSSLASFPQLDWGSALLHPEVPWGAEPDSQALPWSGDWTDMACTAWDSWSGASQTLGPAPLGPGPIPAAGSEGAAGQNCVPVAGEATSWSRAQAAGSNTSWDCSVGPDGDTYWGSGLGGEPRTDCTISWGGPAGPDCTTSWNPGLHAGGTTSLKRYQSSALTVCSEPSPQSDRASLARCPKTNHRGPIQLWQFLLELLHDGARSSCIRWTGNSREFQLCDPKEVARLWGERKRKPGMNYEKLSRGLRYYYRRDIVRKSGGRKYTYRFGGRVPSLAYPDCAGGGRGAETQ
A digest of the protocol: as §1

The target in the next assay is ETV1 (Homo sapiens, UniProt P50549 1-477). The essentials:
as §1

For another assay, the target named is T6, ERF (Homo sapiens, UniProt P50548 1-548).
T6 sequence: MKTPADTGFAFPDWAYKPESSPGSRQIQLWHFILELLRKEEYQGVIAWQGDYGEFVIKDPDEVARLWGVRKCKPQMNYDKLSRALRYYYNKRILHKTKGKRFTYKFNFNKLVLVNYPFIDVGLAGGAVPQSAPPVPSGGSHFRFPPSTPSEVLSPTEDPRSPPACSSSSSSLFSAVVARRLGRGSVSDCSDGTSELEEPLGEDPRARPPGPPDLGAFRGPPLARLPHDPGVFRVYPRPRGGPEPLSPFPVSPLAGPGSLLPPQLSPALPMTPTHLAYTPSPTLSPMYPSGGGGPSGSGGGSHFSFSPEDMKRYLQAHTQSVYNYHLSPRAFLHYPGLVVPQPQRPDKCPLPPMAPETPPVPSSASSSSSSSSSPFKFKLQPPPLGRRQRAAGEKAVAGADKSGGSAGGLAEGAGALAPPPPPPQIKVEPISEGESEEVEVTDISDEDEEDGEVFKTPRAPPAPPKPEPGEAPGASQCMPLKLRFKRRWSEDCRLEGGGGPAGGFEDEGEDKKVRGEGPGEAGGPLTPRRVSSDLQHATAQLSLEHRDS
A digest of the protocol:
as §1

The target of the next assay is T7, ETV3L (Homo sapiens, UniProt Q6ZN32 1-361).
T7 sequence: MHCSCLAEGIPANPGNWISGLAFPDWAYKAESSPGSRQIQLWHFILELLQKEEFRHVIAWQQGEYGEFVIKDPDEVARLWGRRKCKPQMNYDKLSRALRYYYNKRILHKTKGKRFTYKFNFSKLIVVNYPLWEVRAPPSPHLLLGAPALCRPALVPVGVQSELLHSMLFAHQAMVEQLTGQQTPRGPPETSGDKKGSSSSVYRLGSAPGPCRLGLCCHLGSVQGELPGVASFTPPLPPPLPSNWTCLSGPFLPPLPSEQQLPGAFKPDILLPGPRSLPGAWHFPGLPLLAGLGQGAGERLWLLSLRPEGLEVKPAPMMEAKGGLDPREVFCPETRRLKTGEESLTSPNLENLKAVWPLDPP
The essentials:
as §1

In a further assay the target is T8, ETS2 (Homo sapiens, UniProt P15036 1-469).
T8 sequence: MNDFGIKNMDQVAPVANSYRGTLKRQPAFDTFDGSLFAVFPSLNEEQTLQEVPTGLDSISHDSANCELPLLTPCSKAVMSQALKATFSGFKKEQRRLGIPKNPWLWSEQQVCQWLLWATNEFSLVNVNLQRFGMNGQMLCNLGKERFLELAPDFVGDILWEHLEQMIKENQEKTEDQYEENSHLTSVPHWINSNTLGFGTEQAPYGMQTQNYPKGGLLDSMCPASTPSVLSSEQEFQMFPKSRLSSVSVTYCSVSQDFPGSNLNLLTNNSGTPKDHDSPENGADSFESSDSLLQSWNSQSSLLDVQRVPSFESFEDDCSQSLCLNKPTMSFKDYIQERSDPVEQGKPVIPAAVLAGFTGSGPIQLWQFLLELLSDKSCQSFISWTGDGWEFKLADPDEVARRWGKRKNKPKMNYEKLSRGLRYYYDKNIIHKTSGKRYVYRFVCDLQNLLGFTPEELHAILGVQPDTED
The essentials:
as §1

Sequence of ELF1 (P32519 whole entry): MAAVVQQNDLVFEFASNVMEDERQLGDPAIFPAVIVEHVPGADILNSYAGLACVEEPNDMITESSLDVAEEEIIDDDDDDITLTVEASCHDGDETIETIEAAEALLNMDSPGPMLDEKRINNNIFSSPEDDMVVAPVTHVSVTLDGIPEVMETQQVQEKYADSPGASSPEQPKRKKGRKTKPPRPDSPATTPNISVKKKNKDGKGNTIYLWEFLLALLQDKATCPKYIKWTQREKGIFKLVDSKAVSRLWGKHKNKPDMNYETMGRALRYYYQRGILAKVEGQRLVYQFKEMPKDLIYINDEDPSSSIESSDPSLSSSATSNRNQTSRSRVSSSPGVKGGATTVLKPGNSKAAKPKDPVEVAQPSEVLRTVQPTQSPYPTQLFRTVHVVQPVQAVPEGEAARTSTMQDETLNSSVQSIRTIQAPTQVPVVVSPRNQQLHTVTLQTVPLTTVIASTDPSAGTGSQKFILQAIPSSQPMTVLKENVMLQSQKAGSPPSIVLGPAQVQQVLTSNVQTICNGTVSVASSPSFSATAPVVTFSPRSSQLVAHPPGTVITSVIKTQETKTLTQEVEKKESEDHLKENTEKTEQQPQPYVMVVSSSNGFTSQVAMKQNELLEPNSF
Sequence of ELF4 (Q99607 whole entry): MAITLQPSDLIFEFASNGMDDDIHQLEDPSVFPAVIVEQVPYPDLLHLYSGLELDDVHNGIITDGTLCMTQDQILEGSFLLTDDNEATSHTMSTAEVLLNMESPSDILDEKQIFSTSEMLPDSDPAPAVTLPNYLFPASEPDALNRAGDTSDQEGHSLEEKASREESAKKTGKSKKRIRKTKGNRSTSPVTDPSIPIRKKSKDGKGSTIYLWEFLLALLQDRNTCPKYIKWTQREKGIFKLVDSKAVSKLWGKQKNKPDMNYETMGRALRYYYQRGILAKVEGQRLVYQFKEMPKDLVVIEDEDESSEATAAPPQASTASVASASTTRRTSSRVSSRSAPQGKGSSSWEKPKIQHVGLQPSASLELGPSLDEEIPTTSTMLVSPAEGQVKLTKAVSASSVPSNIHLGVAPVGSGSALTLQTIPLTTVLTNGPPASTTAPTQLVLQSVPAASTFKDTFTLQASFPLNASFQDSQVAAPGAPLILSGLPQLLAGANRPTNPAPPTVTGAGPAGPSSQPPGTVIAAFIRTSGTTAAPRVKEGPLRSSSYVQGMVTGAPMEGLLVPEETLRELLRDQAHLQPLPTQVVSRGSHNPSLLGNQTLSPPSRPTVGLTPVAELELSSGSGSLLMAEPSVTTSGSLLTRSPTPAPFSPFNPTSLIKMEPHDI
Sequence of ETV1 (P50549 whole entry): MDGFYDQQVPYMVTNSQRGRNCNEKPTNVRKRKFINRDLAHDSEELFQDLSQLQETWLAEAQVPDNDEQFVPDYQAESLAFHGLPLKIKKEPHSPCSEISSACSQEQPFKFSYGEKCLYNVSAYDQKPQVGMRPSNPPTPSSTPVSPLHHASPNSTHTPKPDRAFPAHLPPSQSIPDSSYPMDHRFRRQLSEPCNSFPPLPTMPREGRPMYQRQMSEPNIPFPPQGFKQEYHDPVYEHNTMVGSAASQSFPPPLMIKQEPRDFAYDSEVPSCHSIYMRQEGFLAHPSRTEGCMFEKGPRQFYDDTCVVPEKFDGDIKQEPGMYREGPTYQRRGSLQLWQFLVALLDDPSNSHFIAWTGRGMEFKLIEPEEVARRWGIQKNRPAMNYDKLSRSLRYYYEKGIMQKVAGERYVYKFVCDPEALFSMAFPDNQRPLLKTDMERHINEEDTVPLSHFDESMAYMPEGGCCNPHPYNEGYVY
Sequence of SPIB (Q01892 whole entry): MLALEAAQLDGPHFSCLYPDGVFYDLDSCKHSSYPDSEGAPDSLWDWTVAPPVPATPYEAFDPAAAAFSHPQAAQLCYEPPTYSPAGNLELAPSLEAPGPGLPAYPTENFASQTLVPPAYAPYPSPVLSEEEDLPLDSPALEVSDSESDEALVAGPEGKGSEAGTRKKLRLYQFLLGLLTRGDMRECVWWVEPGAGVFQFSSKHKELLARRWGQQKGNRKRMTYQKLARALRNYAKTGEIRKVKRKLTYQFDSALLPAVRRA
Sequence of ETV5 (P41161 whole entry): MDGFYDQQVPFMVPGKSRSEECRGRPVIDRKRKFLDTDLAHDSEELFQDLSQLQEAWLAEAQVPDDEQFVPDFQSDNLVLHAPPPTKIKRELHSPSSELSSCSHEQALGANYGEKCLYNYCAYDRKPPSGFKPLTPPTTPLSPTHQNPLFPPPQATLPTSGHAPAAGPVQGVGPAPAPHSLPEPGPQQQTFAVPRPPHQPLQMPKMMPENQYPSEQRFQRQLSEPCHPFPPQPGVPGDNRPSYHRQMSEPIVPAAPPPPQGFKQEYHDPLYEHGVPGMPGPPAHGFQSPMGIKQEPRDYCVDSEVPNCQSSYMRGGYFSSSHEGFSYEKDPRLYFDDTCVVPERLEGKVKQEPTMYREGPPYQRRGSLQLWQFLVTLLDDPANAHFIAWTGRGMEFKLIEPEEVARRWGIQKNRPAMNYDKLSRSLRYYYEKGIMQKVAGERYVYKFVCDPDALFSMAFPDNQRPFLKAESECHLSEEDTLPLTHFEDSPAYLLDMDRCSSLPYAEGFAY

For GCCTGA, the binding signal with ELK1 is 1.13 fold enrichment (6-mer frequency, TF over GST control); in the assay with GABPA, 1.11 fold enrichment (6-mer frequency, TF over GST control); with ELF1, 1.04 fold enrichment (6-mer frequency, TF over GST control); with SPIB, 1.09 fold enrichment (6-mer frequency, TF over GST control); in the assay with FEV it was 1.1 fold enrichment (6-mer frequency, TF over GST control); with ETV5, 1.09 fold enrichment (6-mer frequency, TF over GST control). Besides, the binding signal with ELF4 was 1.06 fold enrichment (6-mer frequency, TF over GST control); in the assay with ELK4, 1.07 fold enrichment (6-mer frequency, TF over GST control); in the assay with ETV2, 1.03 fold enrichment (6-mer frequency, TF over GST control); with ETV1 it was 1.05 fold enrichment (6-mer frequency, TF over GST control); with ERF, 1.07 fold enrichment (6-mer frequency, TF over GST control); with ETV3L it was 1.12 fold enrichment (6-mer frequency, TF over GST control). In addition, in the assay with ETS2, the binding signal is 1.02 fold enrichment (6-mer frequency, TF over GST control).
